From PubChem
PAFAH1B2 inh: PAFAH1B2 (human) inhibition. P68402. recombinant PAFAH1B2, FP-rhodamine activity probe, fluorescence polarization. inhibition, % at 3.39 µM. 340,000 compounds, 1.2% hits;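 active = inhibition above the mean of all tested compounds plus 3 SD, cut at about 24% in these data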;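 note: 0% = enzyme with DMSO and 100% = wells lacking PAFAH1B2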
PAFAH1B3 inh: PAFAH1B3 (human) inhibition. Q15102. recombinant PAFAH1B3, FP-rhodamine probe, fluorescence polarization. inhibition, % at 3.39 µM. 340,000 compounds, 0.28% hits;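 active = inhibition above the screen-wide average of all tested compounds plus 3 SD, cut at about 25% in these data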;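 note: 0% = enzyme with DMSO only and 100% = wells lacking PAFAH1B3 protein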
pPAFAH inh: inhibitors of human plasma PAF acetylhydrolase (pPAFAH); Q13093; recombinant pPAFAH, FP-rhodamine probe fluorescence polarization; inhibition, % at 3.39 µM; 330,000 compounds, 1.5% hits; AID 463082;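 active = inhibition above the mean inhibition across the screen plus 3 SD, cut at about 25% in these data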;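 note: inhibitors block binding of the rhodamine activity-based probe so polarization drops; 0% = enzyme with DMSO and 100% = wells lacking pPAFAH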
Target sequence (Q13093 whole entry, looked up): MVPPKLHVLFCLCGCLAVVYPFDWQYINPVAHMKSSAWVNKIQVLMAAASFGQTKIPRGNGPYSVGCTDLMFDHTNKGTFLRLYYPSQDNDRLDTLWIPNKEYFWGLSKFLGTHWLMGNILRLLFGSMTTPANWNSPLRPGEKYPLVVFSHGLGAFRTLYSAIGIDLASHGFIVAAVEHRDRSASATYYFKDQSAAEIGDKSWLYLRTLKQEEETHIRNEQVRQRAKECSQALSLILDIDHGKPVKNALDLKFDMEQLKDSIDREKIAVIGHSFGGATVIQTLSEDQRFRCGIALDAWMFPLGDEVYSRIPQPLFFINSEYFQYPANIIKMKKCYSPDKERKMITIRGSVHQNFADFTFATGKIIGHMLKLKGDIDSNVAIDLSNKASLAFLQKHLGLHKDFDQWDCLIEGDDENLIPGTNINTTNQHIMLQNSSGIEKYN
ZTA DNA inh: counter-screen for EBNA-1 inhibitors: inhibitors of Epstein-Barr virus ZTA; P03206; 320,000 compounds, 0.15% hits; inhibition, % at 11 µM; ZTA-DNA binding, fluorescence polarization; in the data active = inhibition above about 33%
PAFAH2 FP inh: PAFAH2 (human) inhibition | Q99487 | recombinant PAFAH2, FP-rhodamine activity probe, fluorescence polarization | inhibition, % at 3.39 µM | 340,000 compounds, 0.99% hits;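 active = inhibition above the mean over all tested compounds plus 3 SD, cut at about 30% in these data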;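 note: inhibitors block probe labeling of enzyme so polarization drops; 0% = enzyme with DMSO and 100% = wells lacking PAFAH2 protein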
EBNA-1 inhibitor: blocks EBNA-1 binding to DNA; EBNA-1 DNA binding, fluorescence polarization; AID 1950; inhibition, % at 14.8 µM; 300,000 compounds, 0.34% hits; in the data active = inhibition above about 28%
PAFAH2 confirm: PAFAH2 (human) inhibition, confirmed; AID 493030; inhibition, % at 3.39 µM; shares compounds with PAFAH2 FP inh; 2,300 compounds, 65% hits; recombinant PAFAH2, FP-rhodamine activity probe, fluorescence polarization;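 active = mean inhibition over three repeats above a set limit taken from the earlier primary screen, cut at about 30% in these data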;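 note: inhibitor blocks binding of rhodamine activity probe so polarization falls; 0% = enzyme with DMSO and 100% = wells lacking PAFAH2 protein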
* = called active by the depositor; . = not tested or not shown. Most compounds without a hit are left out; they make up all but 2.9% or so of the library.

SMILES | PAFAH1B2 inh | PAFAH1B3 inh | pPAFAH inh | ZTA DNA inh | PAFAH2 FP inh | EBNA-1 inhibitor | PAFAH2 confirm
Cc1ccccc1/C=C1\SC(=S)N(/N=C/c2cc([N+](=O)[O-])ccc2O)C1=O | 13 | 5 | 8 | 3 | 32* | 7 | 16
COc1ccc(NC(=O)c2cc(S(=O)(=O)N(Cc3ccccc3)c3ccccc3)ccc2Cl)cn1 | -7 | -11 | 5 | 2 | -19 | 3 | .
O=C(COC(=O)c1ccc2c(c1)OCO2)Nc1ncc(Cl)cc1Cl | 4 | 2 | 10 | 1 | 40* | 1 | 37*
CC(=O)Nc1ccc(OS(=O)(=O)c2c(C)cc(C)cc2C)cc1 | 7 | 8 | 4 | -1 | 1 | 4 | .
COc1ccc(OC)c(/C=C/C(=O)OCC(=O)Nc2ccc(Cl)c(S(=O)(=O)N(C)C)c2)c1 | 3 | -1 | -2 | -3 | 45* | 4 | 42*
CCN1CCc2c(OCc3ccc(C)cc3)cccc2C1=O | 3 | 4 | 6 | 1 | 3 | 7 | .
O=C(COC(=O)C1CC1)Nc1ccc(Cl)cn1 | 5 | 1 | 4 | 1 | 31* | . | 27
COc1ccc(NC(=O)CSc2nnc(NC(C)=O)s2)c([N+](=O)[O-])c1 | 2 | 9 | 5 | 9 | -1 | 2 | .
Nc1nc(SCc2ccc(Br)cc2)n[nH]1 | 15 | 14 | 4 | -5 | 1 | -13 | .
Cc1nc([N+](=O)[O-])cn1CC(=O)Nc1ccc(F)c(Cl)c1 | 1 | -3 | 2 | 0 | 0 | 1 | .
COc1ccc(-n2nnnc2SC(C)C(N)=O)cc1 (centres undefined) | -3 | 0 | -7 | 0 | -3 | -14 | .
CN(C(=O)c1cc(COc2ccc(F)cc2Cl)on1)C1CCCc2ccccc21 (centres undefined) | 2 | 3 | 6 | -3 | -4 | 5 | .
COc1ccc(S(=O)(=O)N2CCOCC2)cc1NC(=O)COC(=O)c1ccc([N+](=O)[O-])s1 | 15 | 24 | 11 | . | 40* | . | 40*
Cc1cc(C)c(NC(=O)COC(=O)c2cccc3c2C(=O)c2ccccc2C3=O)c(C)c1 | 0 | 11 | 11 | -12 | 15 | -15 | .
O=C(ON=C1CCN(S(=O)(=O)c2ccccc2)CC1)c1ccccc1 | 10 | 6 | 2 | -3 | 91* | -4 | 83*
COc1ccc(N=C2NC(=O)/C(=C/c3ccco3)S2)cc1 | 4 | -3 | 10 | -6 | 3 | 6 | .
COc1cc2nc(CCc3ccccc3)oc(=O)c2cc1OC | 13 | 3 | 6 | 2 | 36* | -3 | 22
O=S1(=O)CC2NC(=S)N(c3cccc(Br)c3)C2C1 (centres undefined) | . | . | 3 | -1 | . | -8 | .
COc1ccc(OC)c(/C=C/C(=O)OCC(=O)NCc2ccccc2)c1 | 0 | 3 | 6 | . | 46* | . | 28
Cc1ccc(N2C(=O)c3ccccc3C2=O)cc1 | 7 | -1 | -7 | -1 | 4 | 9 | .
Cc1ccc(C(=O)OCCn2cc(C#N)c(=O)[nH]c2=O)cc1 | 7 | 19 | -3 | 5 | 9 | 1 | .
Nn1c(SCC(=O)N2CCN(S(=O)(=O)c3ccccc3)CC2)nnc1-c1cccs1 | 3 | 11 | 4 | 4 | -2 | 6 | .
C=CCN1C(=O)c2ccc(C(=O)OCC(=O)N3CCN(c4ccccc4)CC3)cc2C1=O | 4 | 7 | 10 | -4 | 5 | 8 | .
COc1cc(OC)c(N(C)C(=O)c2cc3c(s2)-c2ccccc2S(=O)(=O)C3)cc1Cl | 6 | 10 | -4 | -12 | 31* | -14 | 3
O=C(CNS(=O)(=O)c1ccccc1F)NNC(=O)c1ccc(Br)cc1 | -6 | 3 | . | . | -8 | . | .
N#C/C(=C\c1ccc(OCc2ccc(C(=O)O)cc2)cc1)C(=O)NCc1ccccc1 | 3 | 0 | 4 | 17 | -11 | 18 | .
CC(=O)c1c(C)[nH]c(C(=O)OCC(=O)NCC(C)C)c1C | -2 | 8 | -4 | 8 | 31* | -7 | 16
CC(=O)c1c(C)[nH]c(C(=O)OCC(=O)Nc2cccc(S(=O)(=O)N3CCCC3)c2)c1C | -6 | -5 | -9 | 0 | 37* | -4 | 15
COc1cc2nc(-c3ccc(Br)o3)oc(=O)c2cc1OC | -2 | 5 | 3 | 6 | 53* | -6 | 41*
CCCCNC(=O)N1CCCN(c2ccc(C#N)cn2)CC1 | 6 | 4 | 0 | 1 | -1 | -20 | .
